The values that follow come from PubChem BioAssay (NCI).

About 83,000 compounds went through this panel and 20% of them were active in at least one assay; those are over-represented in the sample as a whole.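 96-well plates, one dose, 48 hours. Percent growth reported; active if below 10.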 Active and inactive are the calls of the source.

The subject of the first assay is SK-MEL-5 melanoma. As to the kind of experiment: NCI-60 one-dose screen, 48 h (100 = growth as untreated, 0 = no growth, -100 = all killed). As to conditions: 10 µM unless noted.
Turning to `CS(=O)(=O)Cc1cnc(C2OCCO2)s1`, the growth was 97.8% (inactive).

As to `COc1ccc(C2=Nc3c(N)ncnc3NC(c3cccc(Nc4ccnc5cc(C(F)(F)F)ccc45)c3)C2)cc1` (configuration not stated), the growth was 51.8% (inactive).

Consider `NS(=O)(=O)c1ccc(N/C=C/C(=O)c2cc3ccccc3oc2=O)cc1`, for which the growth was 92.6% (inactive).

For the next assay, the system named is UACC-62 melanoma. The description is as above. The note with it: 10 µM unless noted.
Regarding `COc1cc(C(=O)c2c(N)ncn2-c2ccccc2)cc(OC)c1OC`, the growth was 70.3% (inactive).

For `CCn1c2ccc(O)cc2c2c(C)c3c[n+](C(C)C)ccc3c(C)c21`, the growth was 15.1% (inactive).

Regarding `Cc1cc2nc(-c3c(-c4ccc(F)cc4)nc4sccn34)[nH]c2cc1C`, the growth is 89% (inactive).

Turning to `Oc1c(I)cc(-c2nc3ccccc3s2)cc1CN(Cc1ccccn1)Cc1ccccn1`, the growth is 10.5% (inactive).

As to `CC(C)(CO)N(CCO)CCO`, the growth is 101% (inactive).

Regarding `CC1(C)CC[C@]2(C(=O)N3CCOCC3)CC[C@]3(C)C(=CC[C@@H]4[C@@]5(C)C/C(=C/c6ccncc6)C(=O)C(C)(C)[C@@H]5CC[C@]43C)[C@@H]2C1`, the growth is 2.88% (active).

For `Cc1cccc(NC(=O)CSc2nc3ccc([N+](=O)[O-])cc3[nH]2)c1`, the growth was 42.6% (inactive).

On to `COc1ccc(-c2oc(=O)ccc2-c2cc(OC)c(OC)c(OC)c2)cc1O`, for which the growth is 21.1% (inactive).

`O=C(O)c1cccc(N/C=C/C(=O)c2cc3cc(Br)ccc3oc2=O)c1`: the growth is 94.2% (inactive).

As for `CC[C@H](C)[C@H](NC(=O)[C@H](CCCNC(=N)N)NC(=O)[C@H](Cc1c[nH]c2ccccc12)NC(=O)[C@@H](NC(=O)[C@H](CCCCN)NC(=O)[C@H](CCCCN)NC(=O)[C@@H](NC(=O)[C@@H](NC(=O)[C@@H](NC(=O)[C@H](CCCCN)NC(=O)[C@H](Cc1ccccc1)NC(=O)[C@H](CCCCN)NC(=O)[C@H](CCCCN)NC(=O)[C@H](Cc1ccccc1)NC(=O)[C@@H](NC(=O)[C@@H](N)CCCCN)[C@@H](C)CC)[C@@H](C)O)[C@@H](C)CC)[C@@H](C)CC)C(C)C)C(=O)N[C@@H](Cc1ccccc1)C(=O)NCC(=O)N[C@@H](CCCNC(=N)N)C(=O)N[C@@H](Cc1ccccc1)C(N)=O`, the growth was -65.7% (active).

Take `CCOC(=O)c1c(C)nc2c(c1N)CC(=O)N2Cc1cc(OC)c(OC)c(OC)c1`: the growth is 51% (inactive).

Take `Cc1c(Cl)cccc1C(=O)Nc1nc2c(s1)CN(C(=O)Nc1cccc(C(F)(F)F)c1)CC2`: the growth was 27.8% (inactive).

`COc1cc2nc(Nc3cccc(F)c3)nc(Nc3cc(C)[nH]n3)c2cc1OC`: the growth was -95.7% [20 µM] (active).

With `CCC(CC)(N(CC(=O)O)CC(=O)O)C(CC)(CC)N(CC(=O)O)CC(=O)O`, the growth was 102% (inactive).

Take `O=C(O)c1cn(C2CC2)c2cc(N3CCN(C(=O)N/N=C/c4ccccc4)CC3)c(F)cc2c1=O`: the growth is 95.3% (inactive).

Take `COc1ncc2cc1NS(=O)(=O)c1cccc(c1)C(=O)NCC1=CC=C(S1)c1ncnc3c1SC2=C3C`: the growth was -46.7% (active).

Take `CCOC(=O)c1c(-c2ccc(Cl)cc2)c(C#N)c2c(C#N)c(N)nn2c1N`: the growth was 46.4% (inactive).

Consider `O=C(/C=C/c1cccc(Cl)c1)c1cccc(OCCCCOc2cccc(C(=O)/C=C/c3cccc(Cl)c3)c2)c1`, for which the growth was 72.8% (inactive).

Take `NC(CSC(c1ccccc1)(c1ccccc1)c1ccc2c(c1)OCO2)C(=O)O` (configuration not stated): the growth is 25.4% (inactive).

With `O=C1NC(=O)c2c1c1c3ccccc3[nH]c1c1oc3ccc(F)cc3c21`, the growth is 46.1% (inactive).

Turning to `O=c1ccc2nc(C(F)(F)F)nn(-c3ccccc3)c-2c1`, the growth was 66.4% (inactive).

Consider `CCNc1nc(-c2ccc(F)cc2)c(C#N)c(=O)n1C`, for which the growth is 44% (inactive).

For `Clc1nccc2c(-c3csc(-c4c[nH]c5ccccc45)n3)c[nH]c12`, the growth was 43.9% (inactive).

On to `C=C(C)[C@@H]1CC[C@]2(CO)CC[C@]3(C)[C@H](CC[C@@H]4[C@@]5(C)CCC(NCCc6ccc(O)cc6)C(C)(C)[C@@H]5CC[C@]43C)[C@@H]12` (some centres not stated), for which the growth is -89.3% (active).

Turning to `CCCCCCCCCCCCCCCCOC(=O)c1c(C)[nH]c(/C=C2\N=C(c3ccc[nH]3)C=C2OC)c1C`, the growth was -15.3% (active).

On to `COc1ccc(-c2ccc(-c3ccc(C(=N)N)cn3)s2)cc1`, for which the growth was 101% (inactive).

Take `COc1cc(-c2nc(SCCC(C)C)nc(N3CCOCC3)c2C#N)cc(OC)c1OC`: the growth is 91.4% (inactive).

Turning to `Cc1cc2oc(=O)cc(CP(=O)(O)O)c2cc1O`, the growth is 90.7% (inactive).

Regarding `O=C1/C=C/[C@@H](O)[C@@H]2C[C@@H](O)C[C@H]2/C=C/CCC[C@H](CCOCc2ccccc2)O1`, the growth is 6.3% (active).
